High-throughput results deposited in PubChem BioAssay by National Center for Advancing Translational Sciences (NCATS).
An excerpt weighted towards active compounds, which were near 12% of everything screened.
JMJD2A Tudor inh – blocks the human JMJD2A Tudor domain; AlphaScreen JMJD2A-Tudor / H3K4me3 peptide binding; Potency, µM (top dose mostly 114 µM), inactives show at the top dose activity change, negative = inhibition, hits mostly inhibitors; O75164; actives 4.4% (n = 390,000); note: potency is the fitted concentration of half-maximal effect; % is set by controls: 0 for no effect and ±100 for the full control effect; nearly all actives have a fitted effect of over 50% in size
G9a block – blocks human histone lysine methyltransferase G9a; Potency, µM (doses to about 102 µM), without a hit: top-dose activity, negative = inhibition, hits mostly inhibitors; G9a H3K9 monomethylation, AlphaScreen, 2 h; Q96KQ7; actives 8.8% (n = 350,000); note: potency is the fitted concentration of half-maximal effect; % is set by controls: 0 for no effect and ±100 for the full control effect; nearly all actives have a fitted effect of over 75% in size
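Signal arises when biotinylated H3K9 peptide, once monomethylated, bridges streptavidin donor and antibody-captured acceptor beads. Enzyme at 20 nM was preincubated 15 min with test compounds; peptide 500 nM and SAM 20 uM then reacted for 2 h.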
HP1b chromo inh – inhibitors of HP1-beta chromodomain binding to methylated histone tails. P83916. AlphaScreen HP1-beta / biotin-H3K9me3 peptide binding. Potency, µM (titrated, usually from 114 µM), for the others: top-dose activity change, negative = inhibition, most hits filed as inhibitors. actives 0.56% (n = 390,000). AID 540317; note: potency is the fitted concentration of half-maximal effect; nearly all actives have a fitted effect of over 70% in size
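HP1-beta protein (50 nM final) preincubated 30 min at room temperature with biotinylated H3(1-18)K9me3 peptide (50 nM) in PBS pH 7.4, 0.01% Tween-20, then compound added for 30 min. AlphaScreen streptavidin donor/nickel chelate acceptor beads (10 ug/mL final), 30 min dark, luminescence read.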
PI5P4Ka inh – blocks human PI5P4K alpha kinase activity; P48426; actives 1.2% (n = 330,000); max response, %; AID 652105; PI5P4Kalpha enzyme, ADP-Glo luminescence, 60 min; stronger effect = lower value; active = max response of -50% or lower; inconclusive = between -30% and -50%; inactive = -30% or higher; note: value at the top dose of about 77 µM; % is set by controls: 0 for no effect and ±100 for the full control effect
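Single end-point luminescence (ADP-Glo) quantified ADP from PI5P4Kalpha turnover; ATP 5 microM final, 1 h at RT, 0.1% CHAPS and 0.28 mM EGTA in HEPES pH 7.4.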
PLK1 PBD block – PLK1 (human) polo-box domain binding inhibition; Potency, µM, inactives show max response, negative = inhibition, actives largely listed as inhibitors; Plk1 PBD binding of FITC phosphopeptide, fluorescence polarization; actives 2.8% (n = 360,000); note: potency is the fitted concentration of half-maximal effect; series mostly up to about 57 µM; % is set by controls: 0 for no effect and ±100 for the full control effect; nearly all actives have a fitted effect of over 65% in size
BAZ2B block – blocks human BAZ2B | Q9UIF8 | Potency, µM (highest dose often 114 µM), for inactives: at the top dose activity change, negative = inhibition, hits mostly inhibitors | actives 4.4% (n = 360,000) | AlphaScreen BAZ2B-H3K14Ac peptide displacement; note: potency is the fitted concentration of half-maximal effect; % is set by controls: 0 for no effect and ±100 for the full control effect; nearly all actives have a fitted effect of over 60% in size
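AlphaScreen displacement of biotin-H3(5-23)K14Ac peptide (50 nM final) from BAZ2B (50 nM final) in PBS pH 7.4, 0.01% Tween-20; complex preformed 30 min RT, then compounds (top 110 uM) 30 min RT, beads 20 min dark.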
Numbers without * were called inactive; ? = inconclusive; . = not tested or not shown; ! = not active in a repeat; [ ] = dose if it differs, or a comment. Unless noted, calls come from the whole dose curve; as a rule, active = well fitted curve in the direction sought with a large enough effect; inconclusive = small, poorly fitted or top-dose-only effect, or another doubt; inactive = no such curve, though single readings can be large; an effect the other way counts as inactive or inconclusive.

SMILES | JMJD2A Tudor inh | G9a block | HP1b chromo inh | PI5P4Ka inh | PLK1 PBD block | BAZ2B block
Cc1ncc(N=Nc2ccccc2Cl)c(-c2ccccc2)n1 | 50µM* | ? | 16µM* | 3 | -3% | 11µM*
COc1ccc(CCN2CC(C#N)=C3c4cc(OC)c(OC)cc4CCN3C2)cc1OC | ? | ? | 6% | 1 | -21% | ?
O=C(CN1C(=O)NC2(CCc3ccccc32)C1=O)Nc1ccccc1C(F)(F)F (centres undefined) | -12% | ? | 25% | -4 | -10% | -5%
CCCCNC(=O)c1ccc2c(=O)n(Cc3ccc(OC)cc3)c(=O)[nH]c2c1 | -2% | -4%[59 µM] | 24% | . | . | 0%
CC1CCN(Cc2c(C#N)c3ccccc3n2C)CC1 | 13% | 25µM* | 93% | 3 | -3% | 18%
COc1ccc(S(=O)(=O)c2c(N)n(Cc3ccco3)c3nc4ccccc4nc23)cc1 | -20% | 45µM* | 42% | -89* | ? | -23%
CCn1c(C)c(C)c2cc(C(=O)NCc3ccc(N(C)C)cc3)ccc21 | 22µM* | 13µM* | ? | . | . | 22µM*
C=C(C)C(=O)OCC(O)COc1ccc(C(C)(C)c2ccc(OCC(O)COC(=O)C(=C)C)cc2)cc1 (centres undefined) | 4% | 11%[12.7 µM] | 22% | 25 | 2% | 4%
COc1ccc(O)c(/C=N/NS(=O)(=O)c2ccc(C)cc2)c1 | -10% | -12% | 4% | 4 | -12% | -15%
Cc1nc(SCC(=O)Nc2cccc(Cl)c2)n[nH]1 | 2% | 0%[12.7 µM] | 28% | -1 | -9% | 2%
O=[N+]([O-])c1cccc(C2CC(c3ccccc3)=NN2c2ccccc2)c1 (centres undefined) | 28µM* | 32µM* | ? | -6 | -11% | ?
COc1cc(C(C2C(=O)CC(C)(C)CC2=O)C2C(=O)CC(C)(C)CC2=O)ccc1O | 5% | 38%[0.501 µM] | 50% | ? | ? | -12%
Nc1cc(C(F)(F)F)ccc1S(=O)(=O)Nc1cccc2c1NCCC2 | ? | . | 12% | . | . | .
C/C(=N\NC(=O)c1cc2ccccc2cc1O)c1cc2ccccc2o1 | -35% | 1% | 8% | -91* | -13% | 2%
CCOC(=O)c1c(N)sc2c1CCCC2 | ? | ? | -19% | . | ? | ?
N#Cc1ccc(Oc2ccc(C#N)c(C#N)c2)cc1C#N | -5% | . | 24%[57 µM] | -3 | 5% | .
Cc1cc(C)c(NC(=O)c2cc(S(=O)(=O)N3CCN(c4ccccc4F)CC3)ccc2F)c(C)c1 | -10% | -2%[59 µM] | 31% | . | . | 0%
S=C(NNC(=S)Nc1ccccc1)Nc1ccccc1 | -33% | 0.35µM* | ? | -20 | ? | -35%
COc1ccc(-n2c(=O)c(C)nc3cnc(Nc4cccc(OC)c4)nc32)cc1 | . | 14%[12.7 µM] | . | . | . | .
CC(=O)Nc1ccc(-c2cn3ccsc3n2)cc1 | 3% | 4%[12.7 µM] | 25% | -1 | 1% | -17%
CCCCNc1c(-c2ccc(F)cc2)nc2nc(C)cc(C)n12 | . | . | . | -4 | -5% | .
CCN1/C(=C\C(C)=O)Sc2ccc(OC)cc21 | -23% | 5µM* | 12% | . | 2% | -28%
COc1ccc(N2CC3=C(C2=O)C(c2ccc(Br)cc2)NC(=O)N3C)cc1 (centres undefined) | -14% | 5%[59 µM] | 44% | . | . | -29%
Cc1ccc(NC(=O)CN2CCN(Cc3ccccc3)CC2)cc1 | -9% | -3% | 46% | 1 | -8% | -3%
CCN1C(=O)S/C(=C/c2ccc(Sc3nc4ccccc4[nH]3)o2)C1=O | -24% | 11µM* | 18% | -2 | -10% | -2%
SMILES | JMJD2A Tudor inh | G9a block | HP1b chromo inh | PI5P4Ka inh | PLK1 PBD block | BAZ2B block
COc1ccc(-c2cc(C(=O)OCC(=O)c3c(N)n(C)c(=O)n(C)c3=O)c3ccccc3n2)cc1 | 13% | 8% | 56% | -1 | -12% | -14%
NC(=O)c1ccc(-c2c(-c3ccccc3)sc3ccccc23)cc1 | -3% | 4%[0.501 µM] | 33% | 2 | -2% | 8%
CN(C)c1ccc(CNC(=O)CN2CCSc3ccc(S(=O)(=O)N(C)C)cc32)cc1 | 45µM* | 7.9µM* | -16%[57 µM] | . | . | 40µM*
COC(=O)c1[nH]c(C)c(/C(O)=C2\C(=O)C(=O)N(CCN3CCOCC3)C2c2cccs2)c1C (centres undefined) | -25% | 45µM* | 12% | 0 | 0% | -5%
S=c1[nH]nc(COc2ccc(Cl)cc2)n1Cc1ccco1 | ? | 3.5µM* | ? | -13 | ? | ?
CCOc1ccc(/C=N/NC(=O)CN2CCCCCCC2)cc1 | 20µM* | 7.9µM* | ? | -4 | 4% | 50µM*
O=C(OCc1ccccc1)c1ccc2c(c1)-c1ccccc1C2=O | -29% | 5µM* | -3% | 14 | 1% | -29%
CCOc1ccc(-c2cn3c(n2)sc2cc(C(=O)NCCCN4CCCCC4)ccc23)cc1 | -13% | 2%[59 µM] | 39% | . | . | -29%
O=C(/C=C/c1cccc([N+](=O)[O-])c1)c1ccc([N+](=O)[O-])o1 | -22% | . | 42% | ? | 5.3µM* | .
O=[N+]([O-])c1cccnc1S(=O)(=O)c1ccccc1 | -10% | ? | 43% | 8 | -23% | -2%
Cc1cc(-n2c(C)cc(C(=O)COc3ccc4ccc(=O)oc4c3)c2C)no1 | -19% | 57%[12.7 µM] | 7% | -13 | -10% | -30%
COc1cccc(/C=N/Nc2snc(SC)c2C#N)c1O | -35%[57.1 µM] | 50µM* | 11% | -6 | -29% | -36%
COc1ccc(N(CC(=O)Nc2ccccc2C)S(=O)(=O)c2ccccc2[N+](=O)[O-])c(OC)c1 | ? | -23% | ? | ? | 7.5µM* | -8%
N#Cc1cccc(NC(=O)N2CC3(CCN(C(=O)c4cc(C(F)(F)F)cc(C(F)(F)F)c4)CC3)C2)c1 | . | -6%[12.7 µM] | . | . | . | .
Fc1ccccc1Nc1nc(Cl)nc(Cl)n1 | ? | 6%[59 µM] | -12% | -14 | 19µM* | 0%
O=C(CCc1ccccc1)N=C1SC2CS(=O)(=O)CC2N1Cc1ccc(F)cc1 (centres undefined) | -6% | -23% | 20% | 0 | 1% | -20%
C#CCOCCOCCOCCNc1nc(N2CCN(C(=O)Cn3cc(CC(C)O)nn3)CC2)nc(N2CCN(C(=O)[C@H](CCCCN)n3cc(CCCC)nn3)CC2)n1 (some centres undefined) | -10% | . | 28% | -3 | 4% | .
COc1ccccc1CNCC(=O)Nc1ccc(N2CCOCC2)cc1 | 40µM* | 4.5µM* | 8% | 1 | ? | 50µM*
CSc1ccc(Cl)c(C(=O)Nc2ccc(N3CCOCC3)cc2)c1 | -34% | 50µM* | 2% | -3 | -12% | ?
Cc1cc(C(=O)C[N+]2(C)CCOCC2)c(C)n1-c1ccc(Br)cc1 | ? | -27% | -5% | 3 | -2% | -37%
Nc1c2c(nc3ccccc13)N(c1ccccc1)CC2 | 35µM* | ? | ? | 7 | -6% | 0%
CCOc1ccccc1-c1nnc2n1N=C(c1ccc(OC)cc1)CS2 | -26% | . | . | . | . | .
COc1ccc(/C(C)=N/Nc2ccc(F)cc2F)c(O)c1 | -14% | 2.5µM* | 26% | 6 | -7% | -16%
C#CCOCCOCCOCCNc1nc(N2CCN(C(=O)[C@H](Cc3ccc(O)cc3)n3cc(CCO)nn3)CC2)nc(N2CCN(C(=O)[C@H](Cc3ccc(O)cc3)n3cc(CCO)nn3)CC2)n1 | . | 35µM* | . | . | . | ?
